# Test results from ChEMBL document CHEMBL1201862, “PubChem BioAssay data set” (2004).
# Among all 400,000 compounds or so, about 2,100 (0.53%) were called active. Another 14% or so got no clear call; they are omitted. The sample holds actives, similar compounds and a random draw of the others, so the mix is not that of the screen. The rule behind the calls is not given here.
# Target: Ataxin-2 (Homo sapiens) (UniProt Q99700)
# Assay: qHTS for Inhibitors of ATXN expression.
# Format: functional
# Ataxin-2 (Homo sapiens), sequence (Q99700 whole entry): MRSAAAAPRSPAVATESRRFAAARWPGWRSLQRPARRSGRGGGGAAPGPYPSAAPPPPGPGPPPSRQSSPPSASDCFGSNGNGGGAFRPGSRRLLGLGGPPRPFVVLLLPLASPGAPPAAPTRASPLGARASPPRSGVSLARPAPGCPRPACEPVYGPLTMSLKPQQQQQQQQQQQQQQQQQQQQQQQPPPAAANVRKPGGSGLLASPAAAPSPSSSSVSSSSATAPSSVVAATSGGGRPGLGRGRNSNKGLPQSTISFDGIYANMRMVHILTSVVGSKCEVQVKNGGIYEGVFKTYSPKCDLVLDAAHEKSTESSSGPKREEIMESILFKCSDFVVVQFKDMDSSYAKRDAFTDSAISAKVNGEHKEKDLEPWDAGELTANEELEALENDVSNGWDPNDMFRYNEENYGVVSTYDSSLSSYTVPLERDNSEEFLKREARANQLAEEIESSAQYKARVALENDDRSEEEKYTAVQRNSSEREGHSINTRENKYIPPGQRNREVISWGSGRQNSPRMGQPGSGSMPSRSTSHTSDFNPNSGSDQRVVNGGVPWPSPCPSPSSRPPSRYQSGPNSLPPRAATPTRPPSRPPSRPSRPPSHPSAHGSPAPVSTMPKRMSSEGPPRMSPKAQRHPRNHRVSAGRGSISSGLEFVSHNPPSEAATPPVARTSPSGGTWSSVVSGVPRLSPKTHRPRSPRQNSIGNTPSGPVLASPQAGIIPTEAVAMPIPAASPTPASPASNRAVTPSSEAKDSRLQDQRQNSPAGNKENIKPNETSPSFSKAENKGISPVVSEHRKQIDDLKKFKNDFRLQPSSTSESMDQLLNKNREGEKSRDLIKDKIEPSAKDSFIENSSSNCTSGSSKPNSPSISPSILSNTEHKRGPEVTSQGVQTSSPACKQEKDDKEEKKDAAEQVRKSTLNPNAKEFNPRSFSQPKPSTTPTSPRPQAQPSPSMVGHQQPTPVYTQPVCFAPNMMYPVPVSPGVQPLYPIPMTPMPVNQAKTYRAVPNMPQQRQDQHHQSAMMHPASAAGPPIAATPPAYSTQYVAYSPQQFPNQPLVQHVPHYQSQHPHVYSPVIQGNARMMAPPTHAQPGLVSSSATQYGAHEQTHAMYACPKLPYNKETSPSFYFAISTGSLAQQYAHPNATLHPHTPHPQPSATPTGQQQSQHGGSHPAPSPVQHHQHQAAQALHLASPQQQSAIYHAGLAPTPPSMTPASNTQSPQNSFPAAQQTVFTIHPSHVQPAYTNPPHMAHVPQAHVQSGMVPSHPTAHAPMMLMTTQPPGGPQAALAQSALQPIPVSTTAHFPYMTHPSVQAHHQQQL
row,SMILES,Potency
1,CCn1c2ccccc2c2cc(CN3CCOc4ccc(C(O)c5cccnc5)cc4C3)ccc21 (centres undefined),31.6 µM (active)
2,O=C1c2cccc3c([N+](=O)[O-])ccc(c23)C(=O)N1c1ccc(Cl)cn1,inactive
3,C#CCOCCOCCOCCNc1nc(N2CCN(C(=O)CCCCCCCCCCNC(=O)[C@@H](CCC(=O)O)n3cc(CCCCCN)nn3)CC2)nc(N2CCN(C(=O)CCCCCCCCCCNC(=O)[C@H](CCCCN)n3cc(C[C@@H](C)CC)nn3)CC2)n1,31.6 µM (active)
4,Cc1cc2[nH]c3c4ccccc4nc(C)c3c2cc1C,28.2 µM (active)
5,Cc1ccc(Nc2nc(-c3sc(C)nc3C)cs2)cc1,inactive
6,CCCCCCN1C[C@H](n2cc(-c3ccc(F)cc3)nn2)[C@@H](O)C[C@@H]1c1ccc(Cl)cc1,22.4 µM (active)
7,O=C(O)c1cccc(N2C(=O)c3cccc4c(Cl)ccc(c34)C2=O)c1,inactive
8,O=C1c2cccc3c(N4CCCCC4)ccc(c23)C(=O)N1c1cccc(O)c1,inactive
9,COc1ccc(C(=O)c2sc3nc(C)cc(-c4cccs4)c3c2N)cc1OC,inactive
10,OC(CN1C2=NCCCN2c2ccccc21)c1ccc2c(c1)OCO2 (centres undefined),inactive
11,COC(=O)[C@]12CCCCC=C1N(CCC1=CCCCC1)C(=O)[C@H](CC(=O)NCc1cccc3ccccc13)C2,25.1 µM (active)
12,Cc1cc(C)n2nc(C(=O)OCC(=O)NC3CCS(=O)(=O)C3)nc2n1 (centres undefined),inactive
13,COc1ccccc1N1C(=O)C2C(C(=O)c3ccccc3)=NN(c3ccccc3)C2C1=O (centres undefined),inactive
14,COc1cccc(OC)c1C(=O)Nc1ccccc1Sc1ccccc1,inactive
15,Nc1ccc(Br)c2cccnc12,inactive
16,CCc1cccc(CC)c1N1C(=O)C2=C(SCCCS2)C1=O,inactive
17,COc1ccc(C(=O)COc2ccccc2C#N)cc1,inactive
18,O=C1CSC(N/N=C/c2ccncc2)=N1,inactive
19,CC1CCN(CCN=C(S)Nc2ccc(Cl)cc2)CC1,inactive
20,Cc1ccc(Cl)c(OCCCCN(C)Cc2ccccc2)c1,28.2 µM (active)
21,COc1cc2c(C#CCCO)c(-c3ccc(C#N)cc3)oc(=O)c2cc1OC,inactive
22,COc1ccccc1CNC(=O)Nc1nc(C(N)CCc2ccccc2)cs1 (centres undefined),39.8 µM (active)

row,SMILES,Potency
1,O=C(NC1CCN(Cc2ccccc2)CC1)c1ccc(Cn2c(=S)[nH]c3ccc(N4CCOCC4)cc3c2=O)cc1,inactive
2,CC1(C)C/C(=N\NC(=S)Nc2ccccc2F)c2cc(O)ccc2O1,inactive
3,COc1ccc(Cn2c(C)nc3ccc([N+](=O)[O-])cc3c2=O)cc1,inactive
4,O=c1c(Cl)cc(Cl)nn1-c1ccccc1,25.1 µM (active)
5,CC(C)CN(C(=O)CN1CCCCCC1)c1c(N)n(CC(C)C)c(=O)[nH]c1=O,inactive
6,COC(=O)Cc1c(C)c2cc3c(c(C)c2oc1=O)OCN(CCc1ccccc1F)C3,inactive
7,CCOC(=O)Cn1nc(C)c(NC(=O)COc2ccc([N+](=O)[O-])c(C)c2)c1C,inactive
8,COc1ccc(CC(=O)N2CCN(c3ccccc3)CC2)cc1,inactive
9,CCN1C(=O)N(CC)C2C1N(CO)C(=O)N2CO (centres undefined),inactive
10,NNC(=O)c1oc2nc(-c3ccc(Cl)cc3)cc(-c3ccccc3)c2c1N,inactive
11,NS(=O)(=O)c1ccc(NC(=O)COC(=O)COc2cccc(C(F)(F)F)c2)cc1,inactive
12,CCCCC[C@H]1CN(C2CCCCC2)C(=O)[C@@H]1CC(=O)NCc1ccccc1,39.8 µM (active)
13,CCn1c(SC(C)C(=O)Nc2nnc(C)s2)nnc1-c1ccco1 (centres undefined),inactive
14,CCOc1ccc(C2=CC(c3cc(Br)ccc3F)n3ncnc3N2)cc1Cl (centres undefined),inactive
15,Cc1[nH]n(-c2ccccc2)c(=O)c1N=Nc1nccs1,39.8 µM (active)
16,CCOc1cc(/C=C2\CCCc3c2nc2ccccc2c3C(=O)O)ccc1OC,inactive
17,COc1ccc(CCN(C(=O)/C=C/C(=O)O)C2CC(=O)N(c3ccccc3)C2=O)cc1 (centres undefined),inactive
18,CCN(Cc1cc(=O)n2cc(Cl)c(C)c(Cl)c2n1)Cc1nc(O)c2ccccc2n1,inactive
19,CN(C(=O)c1cccc(NC(=O)Cc2ccc(NC(=O)C3CCCN(C(=O)CCc4ccccc4)C3)cc2)c1)C1CCCCC1 (centres undefined),17.8 µM (active)
20,COc1ccc(-c2sc3cc4c(cc3c2C#CC2(N)CCCCC2)OCO4)cc1,39.8 µM (active)
21,COC(=O)C1C2CC3c4[nH]c5cc(OC)ccc5c4CCN3CC2CC(OC2CCCCO2)C1OC (centres undefined),inactive
22,CC1=C(C(=O)NCCCOC(C)C)C2(CCC(C)CC2)OC1=O (centres undefined),inactive

row,SMILES,Potency
1,CC1=NOC(=O)/C1=C\c1ccc(-c2ccc(Cl)cc2Cl)o1,35.5 µM (active)
2,O=C(CN1CCc2ccccc21)Nc1ccc2c(c1)OCCCO2,inactive
3,Cc1cccc(NC(=O)CSc2nc3ccc(NC(=O)c4ccccc4)cc3s2)c1,39.8 µM (active)
4,O=C(COc1ccccc1F)Nc1ccc(Cl)c(-c2nc3ccccc3[nH]2)c1,39.8 µM (active)
5,COc1ccc(C2C3=C(O)CC(C)(C)CC3=Nc3c2c(=O)n(C)c(=O)n3C)cc1OC (centres undefined),inactive
6,Cc1nc(-c2ccccc2)sc1-c1ccnn1C,inactive
7,CC(=O)OC[C@H]1O[C@@H](Oc2cc3ccc(=O)oc3cc2OC(C)=O)[C@H](OC(C)=O)[C@@H](OC(C)=O)[C@@H]1OC(C)=O,inactive
8,Cc1ccc2nc(N3CCC(C(=O)O)CC3)nc(-c3ccccc3)c2c1,inactive
9,COc1ccccc1N1C(=O)CC(N(O)c2ccccc2)C1=O (centres undefined),inactive
10,COc1ccc(NC(=O)c2oc3ccccc3c2NC(=O)COc2ccccc2OC)c(OC)c1,35.5 µM (active)
11,C/C(=N\NC(=O)c1c[nH]c2ccccc12)c1ccccn1,inactive
12,CNC(=O)c1cc(NC(=O)CCn2nc(-c3ccccc3)c3ccccc3c2=O)ccc1OC,inactive
13,COc1ccc(C2C=C(c3ccc(Br)cc3)Nc3nc(N4C(=O)CCC4=O)nn32)cc1 (centres undefined),inactive
14,COc1ccc(C(=O)OCCOc2ccccc2C(C)=O)c(O)c1,inactive
15,CC(=O)c1cccc(NC(=O)CC2SC(N/N=C/c3ccccc3)=NC2=O)c1 (centres undefined),inactive
16,COc1ccc2sc(-c3ccccc3OC)c(-c3ccc(OCCN(C)C)cc3)c2c1,39.8 µM (active)
17,COc1cc(OC)c(NC(=O)C(C)n2nc(-c3ccc(C)c(C)c3)ccc2=O)cc1Cl (centres undefined),35.5 µM (active)
18,COc1ccc(C2C(C(=O)c3ccco3)=C(O)C(=O)N2c2nnc(C)s2)cc1 (centres undefined),inactive
19,COc1ccc(O)c(/C=N/NC(=O)CCC(=O)Nc2ccc(F)cc2)c1,inactive
20,COc1ccc(C2c3ccc4ccccc4c3Oc3ncn(CCCO)c(=N)c32)cc1 (centres undefined),35.5 µM (active)
